Only some compounds are listed: those with a hit (about 4% of all), similar ones and a draw of the others.
Rv3671c protease: Rv3671c (M. tuberculosis) protease inhibition | P9WHR9 | inhibition, % at 5.96 µM | 0.048% of 320,000 active; in the data active means inhibition above about 38%;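 further: extracellular domain of Rv3671c used as enzyme; 0% = enzyme with DMSO and 100% = no enzyme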
UGM FP inh: Mtb UDP-galactopyranose mutase inhibition. purified UGM, fluorescence polarization probe displacement. inhibition, % at 10 µM. 0.06% of 320,000 active. AID 504406; in the data active means inhibition above about 10%, passing the limit was not always enough; inconclusive means no clear call, values can overlap the other calls
RecA splice inh: inhibitors of M. tuberculosis RecA intein splicing. 0.75% of 290,000 active. cell-free RecA intein splicing, fluorescence. P9WHJ3. inhibition, % (test concentration not listed); in the data active means inhibition above about 30%; inconclusive means no clear call, values can overlap the other calls;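 further: 0% = vehicle wells and 100% = reference inhibitor control wells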
Mtb betalactam: beta-lactam sensitization of Mtb H37Rv | M. tuberculosis H37Rv growth with meropenem, percent inhibition | inhibition, % at 25 µM | 0.27% of 330,000 active; call rule not given here;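 further: growth measured after seven days incubation then overnight dye step; 0% = bacteria only wells and 100% = bacteria with antibiotic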
GDH-TPI counter: inhibits GDH-TPI coupling enzymes, artifact for Mtb FBA screen; GDH-TPI coupled enzyme counterscreen, NADH absorbance; inhibition, % at 4.8 µM; 1.2% of 360,000 active; AID 588335; in the data active means inhibition above about 30%;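 further: 0% = DMSO wells and 100% = wells lacking the enzyme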
Mtb FBA inh: Mtb fructose-bisphosphate aldolase inhibition; P9WQA3; purified M. tuberculosis FBA, fluorescence read-out; inhibition, % at 1 µM; 2.3% of 360,000 active; in the data active means inhibition above about 27%;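 further: 0% = vehicle and 100% = reference inhibitor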
Target sequence (P9WQA3 whole entry, looked up): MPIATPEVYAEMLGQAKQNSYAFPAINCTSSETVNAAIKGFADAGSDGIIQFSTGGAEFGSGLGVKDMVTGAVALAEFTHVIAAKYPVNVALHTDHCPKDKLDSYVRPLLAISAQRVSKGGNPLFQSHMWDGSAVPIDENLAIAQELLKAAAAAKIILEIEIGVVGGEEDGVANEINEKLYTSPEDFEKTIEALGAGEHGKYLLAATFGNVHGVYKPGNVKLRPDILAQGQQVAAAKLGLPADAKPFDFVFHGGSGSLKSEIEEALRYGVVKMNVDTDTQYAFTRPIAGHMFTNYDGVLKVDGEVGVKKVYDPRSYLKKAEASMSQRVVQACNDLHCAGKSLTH
* = called active by the depositor; i = inactive; ? = inconclusive; . = not tested or not shown; + = active, no number.

SMILES	Rv3671c protease	UGM FP inh	RecA splice inh	Mtb betalactam	GDH-TPI counter	Mtb FBA inh
Cc1oc2cc3oc(=O)c(CC(=O)N[C@H](C(=O)N[C@@H](C(=O)O)c4ccccc4)C(C)C)c(C)c3cc2c1C	-0.5	0.5	2.6	1.9	22.6	9.2
N#C/C(=C\c1ccc2c(c1)OCCO2)C(=O)Nc1ccc(C(=O)O)cc1	3.8	3.3	-0.6	-0.7	22.1	0.3
CN1/C(=C\C=C\C2=[N+](C)c3ccc4ccccc4c3C2(C)C)C(C)(C)c2ccccc21	186.6*	1.2	.	62.0	.	.
CCn1c(SCC(=O)NC2CCCCC2)nnc1-c1cccnc1	-1.3	-4.7	-0.4	-6.6	-6.3	0.2
CSc1nsc(SCC(=O)N2CCN(c3ccccc3)CC2)n1	5.3	1.7	3.5	100.1	-1.7	135.2*
COC(=O)c1c(-c2ccc(S(C)(=O)=O)cc2)sc2ccc(OC)cc12	-3.8	-2.9	.	8.4	12.9	3.5
CCN(CC(=O)NCc1cccs1)S(=O)(=O)c1cccc(Br)c1	0.1	-0.4	.	-10.0	4.2	0.6
COCCNC(=O)c1c(N)n(-c2ccccc2)c2nc3ccccc3nc12	-20.9	-2.1	i	2.2	17.7	148.4*
CCOc1ccc(CCNC(=O)c2cnc(C)cn2)cc1OCC	-1.8	1.7	-1.2	-2.9	1.0	-1.9
Cc1nc2c(C#N)c[nH]n2c(=O)c1Cc1ccccc1	-10.0	3.3	0.9	7.5	3.7	7.9
Cc1cc(N2CCOCC2)nc2ccc(NC(=S)NCc3ccc4c(c3)OCO4)cc12	0.2	0.4	2.5	-0.4	0.8	11.2
COc1ccc(CCNC(=O)c2cc3c(=O)n4cccc(C)c4nc3s2)cc1OC	-10.5	4.2	0.8	10.7	-9.3	1.3
CCOCCCNC(=O)c1ccc2c(c1)ncn2C1CCCC1	5.5	1.6	-3.5	3.4	4.9	5.6
C#CNC(=O)C1(CC=C)CCNCC1	-6.1	1.6	-0.2	-5.9	-6.7	-2.4
CCOCCCNc1nc2nc3ccc(C)cn3c(=O)c2cc1C(=O)NCC1CCCO1 (stereo not drawn)	-1.1	-3.2	i	0.3	-7.8	+
CC(C(=O)NCc1ccccc1Cl)N1C(=O)c2ccccc2C1=O (stereo not drawn)	-5.0	1.2	-1.2	-7.7	3.1	5.4
Cn1c(=S)c2[nH]c(SCC3CCCO3)nc2n(C)c1=O (stereo not drawn)	.	.	.	.	25.2	-0.2
COc1cccc(C(=O)N/N=C/C(Br)=C/c2ccccc2)c1	-6.9	-1.4	5.6	98.3	39.8*	1.6
O=C(O)CCc1nc2ccccc2n(CCc2ccccc2)c1=O	-2.8	1.9	3.8	-1.5	9.1	13.3
CCOc1ccccc1-c1nc2c(C(C)(C)C)nn(C)c2c(=O)[nH]1	-7.9	0.9	0.8	-8.0	.	.
Cn1c(=O)c2c(nc(N/N=C/c3cccnc3)n2Cc2ccccc2)n(C)c1=O	-0.8	0.4	-2.0	-2.3	31.0*	0.8
Cn1c2ccccc2c2cc(C(=O)NNS(=O)(=O)c3ccc(F)cc3)sc21	-9.4	-0.6	6.9	19.3	34.3*	23.4
N#CCCN(C(=O)COC(=O)c1ccc2c(=O)n3c(nc2c1)CCC3)c1ccc(F)cc1	4.2	-0.4	-0.9	-2.5	4.3	2.3
COc1ccc(CCNC(=O)c2cc3c(=O)n4ccccc4nc3n(C3CCCCC3)c2=N)cc1	4.9	0.6	-26.9	90.7	0.0	16.1
COc1ccc(-c2cc(=O)c3c(O)cc(O)cc3o2)cc1	-27.2	0.4	.	-0.5	33.7*	2.3
SMILES	Rv3671c protease	UGM FP inh	RecA splice inh	Mtb betalactam	GDH-TPI counter	Mtb FBA inh
COc1ccc(CCn2c(=N)c(S(=O)(=O)c3ccc(C)cc3)cc3c(=O)n4ccccc4nc32)cc1	0.6	20.8*	-14.3	8.3	6.0	5.9
Cc1ccc(/C=C2\C(=N)N3N=C(CC(=O)N4CCOCC4)SC3=NC2=O)o1	-3.4	1.4	3.7	1.9	45.2*	5.3
COc1ccc(/C=N/NC(=O)c2cccnc2)cc1COc1ccc([N+](=O)[O-])cc1	-10.1	-1.6	-0.7	13.8	15.5	-3.9
Cc1onc(-c2c(Cl)cccc2Cl)c1C(=O)n1nnc2ccccc21	6.4	-0.8	37.4*	15.8	.	.
CN(C)/N=C/c1ccc(P(c2ccc(/C=N/N(C)C)o2)c2ccc(/C=N/N(C)C)o2)o1	9.2	1.5	-3.7	-12.8	65.0*	-6.0
O=C1CC(C(=O)O)S/C(=N\N=C\c2ccc(Br)cc2)N1 (stereo not drawn)	-1.4	-1.5	0.3	-3.3	66.2*	-0.2
COc1ccc(COc2cccnc2N)cc1	3.9	1.2	.	1.4	12.2	0.9
CSCCNC(=O)C1(C)CCN1C(=O)C/C=C/c1ccccc1 (stereo not drawn)	.	.	.	.	14.6	0.6
CCOC(=O)c1c(NC(=O)CCl)sc(CN(C)C)c1-c1ccccc1	-0.9	-1.6	50.0*	90.2	3.1	0.6
Cc1ccc(S(=O)(=O)N2CCC(C(=O)Nc3ncccc3O)CC2)cc1	-1.4	-0.4	.	-0.7	9.1	-1.1
CCCC(=O)NC(c1ccc(OCC)cc1)c1ccc(OC)c(OC)c1 (stereo not drawn)	2.1	1.0	2.0	2.8	10.3	155.7*
CCOC(=O)CCC1(C(=O)OC)C(=O)CCCCCC=C1C(=O)OC (stereo not drawn)	.	.	.	.	8.0	4.0
O=C(NC(Cc1ccccc1)C(=O)N1CCCCC1)c1ccccc1 (stereo not drawn)	-1.1	-0.8	1.0	2.3	7.0	6.5
COc1ccc(/C=C(/NC(=O)/C=C/c2ccccc2)C(=O)NCCCCCC(=O)O)cc1	-2.1	2.3	-0.1	-2.8	32.5*	1.5
COCCNC(=S)Nc1ccc2nc(N3CCCC3)cc(C)c2c1	-1.1	-0.5	-11.6	-3.1	16.7	5.3
COc1ccc(NC(=O)C(=O)c2cn(CC(=O)N3CCOCC3)c3ccccc23)cc1OC	9.4	-0.7	4.0	0.3	32.8*	-0.2
O=C(N/N=C/C(Br)=C/c1ccccc1)c1cnccn1	1.7	-0.5	1.8	100.1	36.6*	0.1
Cc1cccc(/C=C\c2nc3ccccc3c(=O)[nH]2)c1	-10.6	0.7	0.1	0.8	31.0*	-2.9
CCc1cc(C(=O)O)c(NC(=O)/C=C/c2ccc(OC)cc2)s1	7.0	1.6	1.9	.	73.8*	-0.9
Cc1ccc2nc3c(cc(C(=O)NCC4CCCO4)c(=N)n3C3CCCC3)c(=O)n2c1 (stereo not drawn)	-1.4	-1.1	.	-3.6	6.1	+
CCOC(=O)/C(C#N)=C1/C=CN(Cc2ccccc2)C=N1	3.7	-1.7	-1.7	0.1	48.3*	-2.7
Nc1nc2c(c(=O)[nH]1)C(c1cccc3ccccc13)C1=C(N2)c2ccccc2C1=O (stereo not drawn)	.	.	.	.	6.1	4.2
CN1CCC(NC(=O)Cc2c(F)cccc2Cl)CC1	1.5	0.4	1.0	-0.3	7.2	-0.2
O=C1CCCC(O)=C1C=Nc1ccc(O)cc1	-1.2	0.6	-7.1	7.8	35.0*	-6.2
CN1CCN(c2ccc(CNC(=O)C3Cc4c(-c5ccc6c(c5)OCO6)ccnc4O3)cc2)CC1 (stereo not drawn)	.	.	.	.	-6.2	23.1

Screening data deposited in PubChem by several laboratories.
